Screening data as filed in PubChem BioAssay.
Cycloheximide cs – Cycloheximide Counterscreen for Small Molecule Inhibitors of Shiga Toxin; cell reporter, cycloheximide protein synthesis inhibition counterscreen; max response, %; 300,000 compounds, 12% hits; in the data active = max response mostly above about 13%, no sharp cut-off; inactive = mostly below about 14%; also: read at 38.3 µM for the half of the compounds with a filed dose; 0% is about no effect
Marburg entry inh – qHTS for inhibitors of binding or entry into cells for Marburg Virus; AID 540276, 2011; Potency, µM (doses to about 37.8 µM), inactives show at the top dose activity change, negative = inhibition, most hits filed as inhibitors; 300,000 compounds, 1.8% hits; Marburg virus pseudotyped entry inhibition, cell reporter; calls by dose curve; tested in HEK293 cells; also: potency is read from the fitted curve at half-maximal effect; % is scaled to controls: 0 for no effect and ±100 for the full control effect
Shiga toxin inh – A qHTS for Small Molecule Inhibitors of Shiga Toxin; Vero cells, Shiga toxin protein synthesis inhibition reporter; inhibition, % at 38.7 µM; 290,000 compounds, 9.2% hits; AID 2315, 2010; in the data active = inhibition mostly above about 28%, no sharp cut-off; inactive = mostly below about 43%; also: 0% is about no effect
Lassa entry inh – qHTS for Inhibitors of binding or entry into cells for Lassa Virus; AID 540256, 2011; Lassa virus pseudotype entry inhibition, cell reporter; Potency, µM (top dose mostly 37.9 µM), for inactives: at the highest dose activity change, negative = inhibition, most hits filed as inhibitors; 300,000 compounds, 1.2% hits; calls by dose curve; tested in HEK293 cells; also: potency is read from the fitted curve at half-maximal effect; % is scaled to controls: 0 for no effect and ±100 for the full control effect; nearly all actives have a fitted effect of over 50% in size
* hit, by the source's call; ? = inconclusive; / = no result shown; [ ] = remark or other dose. A selection: hits, their analogues and other compounds. The true share with any hit is near 12%.

SMILES	Cycloheximide cs	Marburg entry inh	Shiga toxin inh	Lassa entry inh
COc1ccc(C(=O)OCC[N+]2(C)CCCCC2)cc1	44*	13%[46.1 µM]	107*	/
Cc1cccc(N2C(=O)C3C4C=CC(C5CC45)C3C2=O)n1 (centres undefined)	-2	?	-7	0%
Cc1ccc2nc(-c3ccsc3)c(NC3CCCC3)n2c1	29	6%[46.1 µM]	51*	2%
COC(=O)c1ccc(N2CCCCC2)c(N)c1	57*	?	100*	14%[46.1 µM]
C[C@H]([C@H](C)N1CC(=O)NC(=O)C1)N1CC(=O)NC(=O)C1	-5	/	16	/
COCCCNC(=S)Nc1ccc(C)cc1[N+](=O)[O-]	20*	/	55*	/
Nc1nc(N2CCOCC2)nc(N(c2ccccc2)c2ccccc2)n1	-4	/	-4	/
Cc1ccc(N2C(=O)CC(Cc3cc(C)cc(C)c3)C2=O)cc1 (centres undefined)	-2	5%[46.1 µM]	-7	1%[46.1 µM]
COc1ccc(CNC(=O)COc2ccc(S(=O)(=O)N3CCCCC3)cc2)cc1	2	2%	3	-13%
Nc1ccn(Cc2ccc(F)cc2)n1	5	15%[46.1 µM]	-20	6%[46.1 µM]
CCN(CC)c1nc2c(s1)C(=O)CC(C)(C)C2	12	13%	31	-1%
NCc1ccccc1	-3	/	19	/
COc1cccc(CNC(=O)CCc2c(C)c3cc4c(C)c(C)oc4cc3oc2=O)c1	/	10%[46.1 µM]	/	-2%[46.1 µM]
Cc1ccc(-c2cc(C(=O)N3CCN(c4ccccc4O)CC3)c3ccccc3n2)o1	35*	?	66*	?
CCN(CC)S(=O)(=O)c1cc(C(=O)Oc2cccc(-c3cnc4ccccc4n3)c2)ccc1Br	61*	-21%	65*	?
CC(C)NCC(O)c1ccc(O)c(O)c1 (centres undefined)	-3	?	-5	3%
COC(=O)C(Cc1c[nH]c2ccccc12)NC(=O)c1ccccc1Br (centres undefined)	8	/	54	/
Cc1nc(Cc2nnc(SCc3nc(N)nc(Nc4ccccc4C)n3)o2)cs1	-1	-5%[46.1 µM]	-4	16%
O=C1c2ccccc2C(=O)N1CCCCN(C(=O)c1cc2ccccc2oc1=O)c1ccc(F)cc1F	60*	-33%	74*	?
NC(N)=NCC(O)CN(c1ccccc1)c1ccccc1 (centres undefined)	-1	17%[46.1 µM]	-2	28%[46.1 µM]
O=C(O)c1ccccc1-c1ccc(/C=C2\SC(=O)N(c3ccccc3)C2=O)o1	15*	/	/	/
O=C(Nc1cccn2ncnc12)c1ccc(Cl)cc1Cl	-1	2%	-9	18%
O=C(c1ccc2ccccc2n1)N1CCN(c2ccccc2)CC1	-3	12%	-5	-29%
Fc1ccc(CN(C2=NCCN2)c2c(Cl)cccc2Cl)cc1	/	18µM*	/	?
Cc1nn2c(N3CCOCC3)cc(C(C)(C)C)nc2c1-c1ccc(Cl)cc1	-1	?	3	-10%[46.1 µM]
SMILES	Cycloheximide cs	Marburg entry inh	Shiga toxin inh	Lassa entry inh
O=C(/C=C/c1ccc(OCCCF)cc1)NCc1ccc(Cl)cc1	-1	-8%	-8	-12%
Cc1ccc(Cn2cc(/C=C(/C#N)C(=O)Nc3cccc(Cl)c3)c3ccccc32)cc1	/	/	/	-7%[46.1 µM]
O=[N+]([O-])c1ccc(N/N=C/c2cn(-c3ccccc3)nc2-c2ccccc2)cc1	10	?	31*	-17%
c1ccc(CN2CCc3nc4ccccc4cc3C2)cc1	26*	2%[46.1 µM]	59*	?
Cc1cccc(-c2nc(CCNC(=O)Cc3ccccc3)cs2)c1	/	/	/	8%[46.1 µM]
COC(=O)c1ccc(CSc2nc3ccccc3c(=O)n2CC(C)C)o1	1	1%	-4	2%
O=C(NCCc1c[nH]c2ccccc12)C(=O)NCC1OCCCN1S(=O)(=O)c1ccccc1 (centres undefined)	-1	?	4	?
CC(C)C(=O)NCCc1c[nH]c2ccccc12	6	?	2	-2%
CC(=O)Nc1cccc(NC(=O)c2cc3ccccc3o2)c1	33*	25%	49	?
Cc1ccc(NC(=O)c2ccoc2C)cc1C	40*	-1%	107*	-2%
COc1ccc(C(=O)NCc2csc(-c3cccs3)n2)cc1	1	/	13	/
COc1cccc(C(=O)N/N=C/c2cn[nH]c2-c2ccc(OC)cc2OC)c1	17*	8%[46.1 µM]	13	12%
O=C(NCC(c1cccnc1)N1CCc2ccccc2C1)C(=O)Nc1ccccc1F (centres undefined)	/	/	/	23%[46.1 µM]
